This note sets out measurements from PubChem BioAssay (EPA / NIEHS).

Inconclusive results are not listed. Activity calls are given as the source filed them. How the source made its calls: active means hit-call score of the fitted dose curve at least 0.9, where 1 is the maximum; inconclusive means response in the unintended direction; inactive means score below 0.9.

Cytochrome P450 3A4 (Homo sapiens), sequence (P08684 whole entry, looked up): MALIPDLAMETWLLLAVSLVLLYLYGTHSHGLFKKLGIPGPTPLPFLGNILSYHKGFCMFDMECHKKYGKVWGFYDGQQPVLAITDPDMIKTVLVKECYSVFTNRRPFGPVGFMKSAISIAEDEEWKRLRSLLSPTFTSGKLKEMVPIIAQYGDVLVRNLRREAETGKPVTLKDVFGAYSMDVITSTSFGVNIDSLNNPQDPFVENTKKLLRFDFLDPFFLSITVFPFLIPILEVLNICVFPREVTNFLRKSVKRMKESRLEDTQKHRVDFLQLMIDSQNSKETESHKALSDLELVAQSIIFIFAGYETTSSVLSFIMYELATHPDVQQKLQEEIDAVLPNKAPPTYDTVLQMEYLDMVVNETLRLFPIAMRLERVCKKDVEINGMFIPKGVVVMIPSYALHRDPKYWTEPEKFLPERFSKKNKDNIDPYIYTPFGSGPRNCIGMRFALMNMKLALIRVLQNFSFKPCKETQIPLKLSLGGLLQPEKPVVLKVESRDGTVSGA

Read-out in this assay: Cytochrome P450 3A4 (Homo sapiens) (UniProt P08684)
Nature of the assay: CLD_CYP3A4_6hr: CellzDirect (CLD) Gene Expression Assay for xenobiotic metabolism (CYP3A4) at 6 hours (AID 2283680). The method, then:
CLD_6hr is a cell-based, multiplexed-readout assay that uses hepatocyte, a human liver primary cell, with measurements taken at 6 hours after chemical dosing in a 96-well plate.CLD_CYP3A4_6hr is one of 16 assay component(s) measured or calculated from the CLD_6hr assay. It is designed to make measurements of mRNA induction, a form of inducible reporter, as detected with chemiluminescence signals by Quantitative Nuclease Protection Assay (qNPA) technology.Data from the assay component CLD_CYP3A4_6hr was analyzed at the endpoint, CLD_CYP3A4_6hr, in the positive analysis fitting direction relative to DMSO as the negative control and baseline of activity. Using a type of inducible reporter, gain-of-signal activity can be used to understand changes in the reporter gene as they relate to the gene CYP3A4. Furthermore, this assay endpoint can be referred to as a primary readout. To generalize the intended target to other relatable targets, this assay endpoint is annotated to the cyp intended target family, where subfamily is xenobiotic metabolism.
Human hepatocyte cultures were treated daily for two consecutive days with fresh dosing solutions containing appropriate concentrations of the 320 ToxCast chemicals (chemical identities were blinded to CellzDirect and other ToxCast collaborators), vehicle control (0.2% DMSO), and positive control inducers as summarized in Table 1. Due to the large number of treatment groups and chemicals examined, the ToxCast chemicals were divided into two groups (spanning two independent cultures of hepatocytes from separate donor preparations (Hu778: ToxCast plates 1 and 2; Hu776: ToxCast plates 3 and 4). Each preparation of human hepatocyte cultures was treated with respective vehicle control, medium only control, set of six positive controls/reference chemicals for the five hepatic receptor pathways, and a subset of eight of the ToxCast chemicals (indoxacarb, pyrithiobac-sodium, norflurazon, cyhalofop-butyl, methomyl, thiram, acetochlor, and propiconazole). These replicate data, coupled with internal replicates designed within the blinded ToxCast chemical library, provided additional data to evaluate interindividual differences between hepatocyte preparations and their potential impact on chemical profiles.Cell morphology and integrity were evaluated using phase-contrast microscopy as an indicator of hepatocyte cell health (Tyson & Green, 1987). Cultures for each treatment group (i.e., media, vehicle [0.2% DMSO], positive control inducers [multiple concentrations], and the ToxCast chemicals [multiple concentrations]) were observed and cell morphology was assessed relative to vehicle control cultures at each harvest time point (0, 6, 24, or 48 h). […] Images were evaluated at the conclusion of the study to assess changes in cell integrity and account for the effects of chemical exposure on uncharacteristic changes in concentration-dependent gene expression profiles. The results from these determinations of apparent cytotoxicity were annotated (yes/no) alongside the corresponding qNPA data for reference.At the conclusion of each treatment period, hepatocyte cultures (96-well) were washed with 1 volume of HBSS, lysed by addition of 25 ul ArrayPlate lysis buffer (HTG, Tucson, AZ), and 70 ul/well of Denaturation Oil, denatured by incubation at 95C for 10 min, and frozen at approximately -70C until analysis by nuclease protection assay (qNPA) (Roberts et al., 2007). For qNPA analysis, cell lysates were thawed at 50C for approximately 30 min, qNPA probes were added, and samples were incubated at 95C for 10 min to begin the detection process by denaturing the target RNA, dissociating the duplexes and secondary structure hybridization. At the conclusion of the hybridization period, S1 nuclease reagent was added to each sample to digest all nonprotected nucleotides at 50C for 60-90 min. […]
Turning to `COc1nc(C)nc(NC(=O)NS(=O)(=O)c2ccccc2CCC(F)(F)F)n1`, the compound was classed as inactive. On the same count and under the same terms, in the case of `CC1=C(C(=O)Nc2ccccc2)SCCO1` it was “inactive”. On the same count and under the same terms, the result for `CCON=C(CC)C1=C(O)CC(c2c(C)cc(C)cc2C)CC1=O` (stereo not drawn) reads “inactive”; that for `N#Cc1nn(-c2c(Cl)cc(C(F)(F)F)cc2Cl)c(N)c1S(=O)C(F)(F)F` (stereo not drawn), “inactive”; that for `COc1nc(NC(C)C)nc(NC(C)C)n1`, “inactive”. Consider `Cc1ccc(-c2c(Cl)nc(C#N)n2S(=O)(=O)N(C)C)cc1`, for which the AC50 is 1890 nM (active).

Consider `C#CCOS(=O)OC1CCCCC1Oc1ccc(C(C)(C)C)cc1` (stereo not drawn), for which the AC50 is 1890 nM (active). As for `CCCC1COC(Cn2cncn2)(c2ccc(Cl)cc2Cl)O1` (stereo not drawn), the compound was called inactive. Same read-out and setting: the result for `COC(=O)C(C)Oc1ccc(Oc2ccc(Cl)cc2Cl)cc1` (stereo not drawn) reads “inactive”. In the case of `CCCCNC(=O)OCC#CI`, the AC50 was 1890 nM (active). Turning to `CNC(=S)S`, the compound was classed as inactive. For `COc1cnc(OC)n2nc(NS(=O)(=O)c3c(OCC(F)F)cccc3C(F)(F)F)nc12`, the AC50 was 8340 nM (active). Regarding `Cc1c(F)c(F)c(COC(=O)C2C(/C=C(\Cl)C(F)(F)F)C2(C)C)c(F)c1F` (stereo not drawn), the compound was called inactive.

On to `CCc1nn(C)c(C(=O)NCc2ccc(C(C)(C)C)cc2)c1Cl`, for which the compound was called inactive. With `CCNc1nc(Cl)nc(NC(C)C)n1`, the AC50 was 20000 nM (active).

In the case of `CC(C)C1(C)N=C(c2nc3ccccc3cc2C(=O)O)NC1=O` (stereo not drawn), the call was inactive. Consider `CC(C)Oc1cc(-n2nc(C(C)(C)C)oc2=O)c(Cl)cc1Cl`, for which the half-maximal activity concentration (AC50) was 1890 nM (active). As to `COP(=S)(OC)Oc1nc(Cl)c(Cl)cc1Cl`, the compound was called inactive. In the case of `C=CC1(C)OC(=O)N(c2cc(Cl)cc(Cl)c2)C1=O` (stereo not drawn), the call was inactive. On to `COC(=O)N(OC)c1ccccc1COc1ccn(-c2ccc(Cl)cc2)n1`, for which the outcome was inactive.

Turning to `CCOc1cc(Oc2ccc(C(F)(F)F)cc2Cl)ccc1[N+](=O)[O-]`, the AC50 was 5400 nM (active).

Consider `CCCCOC(=O)c1ccccc1C(=O)OCCCC`, for which the result was inactive.

In the case of `OC(c1ccc(Cl)cc1)(c1cncnc1)c1ccccc1Cl` (stereo not drawn), the outcome was inactive. On the same count and under the same terms, the result for `CON(C)C(=O)Nc1ccc(Cl)c(Cl)c1` reads “inactive”; that for `CCOC(=O)C(Cl)Cc1cc(-n2nc(C)n(C(F)F)c2=O)c(F)cc1Cl` (stereo not drawn), “inactive”.

Take `CNC(=O)ON=CC(C)(C)SC`: the result was inactive. Still for that read-out and setting: the result for `N#CC(CCc1ccc(Cl)cc1)(Cn1cncn1)c1ccccc1` (stereo not drawn) reads “inactive”; that for `COc1nc(C)nc(NC(=O)NS(=O)(=O)c2ccccc2Cl)n1`, “inactive”. Same read-out and setting: in the case of `CCOC(=O)CC(SP(=S)(OC)OC)C(=O)OCC` (stereo not drawn) it was “inactive”. As for `C=CCC1=C(C)C(OC(=O)C2C(C=C(C)C)C2(C)C)CC1=O` (stereo not drawn), the outcome was inactive. The same measure, in the same setting: in the case of `COC(=O)C=C(C)OP(=O)(OC)OC` it was “inactive”. Take `CCCN(CCC)c1c([N+](=O)[O-])cc(S(N)(=O)=O)cc1[N+](=O)[O-]`: the call was inactive.

For `COP(N)(=O)SC` (stereo not drawn), the compound was classed as inactive.

A word on the AC50: it is the concentration at which the activity in the assay is half-maximal.
